Measured values published in the supplement of paper PMC10849652.
Targets with a hit are over-represented here; the source holds about 8,800 in all. About 0.5% of all pairs of compound and target were hits.

Experiments:
Assay in all cases: log2 fold change, soluble protein after heating vs DMSO (PISA); higher = thermal stabilisation; K562 lysate, 10 uM; active = over 0.2 and 3.5 SD of the protein, either way, in both replicates (recomputed)
[1] = compound: NCC(=O)Nc1ccc(-n2nc(C(F)(F)F)cc2-c2ccc3c(ccc4ccccc43)c2)cc1
How it was run: (§1)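 Soluble protein was defined as the supernatant remaining after 21,000xg for 90 min, following pooling of heated aliquots and adjustment to 0.5% NP-40 at 4°C. Before that, crude K562 extract at 1 mg/mL protein in PBS pH 7.4 with 1 mM MgCl2 was treated with 10 μM compound for 30 min and heated for 3 min across 48°C-58°C. Quantification used TMTpro 16plex LC-MS/MS with channel sums equalised, and values are log-two fold changes in thermal stability relative to solvent controls from duplicates.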

vorinostat = compound: O=C(CCCCCCC(=O)Nc1ccccc1)NO [vorinostat]
How it was run: as §1

silmitasertib = compound: O=C(O)c1ccc2c(c1)nc(Nc1cccc(Cl)c1)c1ccncc12 [silmitasertib]
How it was run: as §1

[2] = compound: O=C1NC(=O)C(c2cnc3ccccn23)=C1c1cn2c3c(cc(F)cc13)CN(C(=O)N1CCCCC1)CC2
How it was run: as §1

entospletinib = compound: c1cn2cc(-c3ccc4cn[nH]c4c3)nc(Nc3ccc(N4CCOCC4)cc3)c2n1 [entospletinib]
How it was run: as §1

Measured: log2 fold change

CDC7 (UniProt O00311)
Sequence of UniProt O00311 (O00311 whole entry, looked up): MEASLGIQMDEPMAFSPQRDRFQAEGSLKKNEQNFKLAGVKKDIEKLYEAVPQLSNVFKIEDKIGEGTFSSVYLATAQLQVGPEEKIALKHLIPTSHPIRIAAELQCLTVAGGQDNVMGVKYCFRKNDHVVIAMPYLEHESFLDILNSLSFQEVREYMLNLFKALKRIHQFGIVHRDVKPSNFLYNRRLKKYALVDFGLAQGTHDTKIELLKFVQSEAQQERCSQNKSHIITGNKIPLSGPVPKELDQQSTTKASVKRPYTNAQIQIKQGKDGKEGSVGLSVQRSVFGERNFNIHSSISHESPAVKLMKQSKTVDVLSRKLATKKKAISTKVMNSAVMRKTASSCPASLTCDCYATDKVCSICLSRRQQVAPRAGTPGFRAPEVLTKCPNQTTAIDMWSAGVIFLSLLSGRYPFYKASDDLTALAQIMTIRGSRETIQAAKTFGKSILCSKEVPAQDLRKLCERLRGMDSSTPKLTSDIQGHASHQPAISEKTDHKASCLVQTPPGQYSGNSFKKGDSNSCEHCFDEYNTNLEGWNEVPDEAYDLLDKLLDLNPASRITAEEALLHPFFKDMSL
inactive: [1] 0.086 | vorinostat -0.152 | silmitasertib -0.077 | [2] -0.01 | entospletinib 0.007

CCNB1 (UniProt P14635)
Sequence of UniProt P14635 (P14635 whole entry, looked up): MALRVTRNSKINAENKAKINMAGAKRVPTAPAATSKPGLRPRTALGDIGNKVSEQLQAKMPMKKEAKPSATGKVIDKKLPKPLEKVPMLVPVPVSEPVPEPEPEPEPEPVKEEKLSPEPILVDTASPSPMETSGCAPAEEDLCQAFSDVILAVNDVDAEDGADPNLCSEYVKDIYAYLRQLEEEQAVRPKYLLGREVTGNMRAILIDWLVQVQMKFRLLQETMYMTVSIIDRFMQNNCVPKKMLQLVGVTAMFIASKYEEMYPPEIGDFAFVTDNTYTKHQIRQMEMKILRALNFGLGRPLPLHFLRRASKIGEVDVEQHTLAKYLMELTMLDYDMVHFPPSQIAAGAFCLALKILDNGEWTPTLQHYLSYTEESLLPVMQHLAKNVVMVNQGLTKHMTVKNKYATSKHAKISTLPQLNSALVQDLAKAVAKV
inactive: [1] 0.05 | vorinostat -0.008 | silmitasertib -0.013 | [2] -0.02 | entospletinib -0.009

C12orf45 (UniProt Q8N5I9)
Sequence of UniProt Q8N5I9 (Q8N5I9 whole entry, looked up): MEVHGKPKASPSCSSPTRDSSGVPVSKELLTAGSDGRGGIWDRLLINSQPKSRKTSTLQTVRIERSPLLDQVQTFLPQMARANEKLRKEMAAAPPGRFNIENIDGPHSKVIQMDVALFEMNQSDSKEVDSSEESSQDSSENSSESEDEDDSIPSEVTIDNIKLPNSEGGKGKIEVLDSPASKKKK
inactive: [1] 0.063 | vorinostat 0.012 | silmitasertib -0.059 | [2] -0.027 | entospletinib 0

CES2 isoform 4 (UniProt O00748)
Sequence of UniProt O00748 (O00748 whole entry, looked up): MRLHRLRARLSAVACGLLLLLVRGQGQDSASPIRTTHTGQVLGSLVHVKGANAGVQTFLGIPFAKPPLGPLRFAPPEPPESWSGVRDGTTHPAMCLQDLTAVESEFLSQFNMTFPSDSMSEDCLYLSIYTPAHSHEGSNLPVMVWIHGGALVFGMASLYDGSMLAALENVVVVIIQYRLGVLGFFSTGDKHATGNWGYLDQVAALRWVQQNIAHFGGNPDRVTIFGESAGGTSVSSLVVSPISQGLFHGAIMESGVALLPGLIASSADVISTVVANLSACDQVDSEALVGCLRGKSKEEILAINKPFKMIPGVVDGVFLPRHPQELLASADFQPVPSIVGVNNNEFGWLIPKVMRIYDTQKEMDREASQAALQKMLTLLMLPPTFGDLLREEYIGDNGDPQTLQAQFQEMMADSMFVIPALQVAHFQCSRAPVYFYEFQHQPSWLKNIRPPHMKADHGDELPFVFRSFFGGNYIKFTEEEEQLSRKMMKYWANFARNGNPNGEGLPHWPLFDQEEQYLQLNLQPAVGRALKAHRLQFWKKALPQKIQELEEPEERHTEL
inactive: [1] 0.049 | vorinostat 0.307 | silmitasertib -0.093 | [2] 0.177 | entospletinib -0.034

CCNH (UniProt P51946)
Sequence of UniProt P51946 (P51946 whole entry, looked up): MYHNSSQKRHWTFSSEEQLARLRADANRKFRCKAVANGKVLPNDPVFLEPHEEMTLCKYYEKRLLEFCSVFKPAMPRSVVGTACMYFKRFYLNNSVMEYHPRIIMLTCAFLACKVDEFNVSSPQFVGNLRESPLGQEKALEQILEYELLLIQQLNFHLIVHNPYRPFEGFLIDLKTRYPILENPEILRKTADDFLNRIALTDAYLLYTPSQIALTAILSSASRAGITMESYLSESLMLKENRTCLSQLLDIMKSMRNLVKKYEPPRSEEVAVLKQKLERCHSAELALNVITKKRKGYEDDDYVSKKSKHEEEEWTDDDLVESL
active: vorinostat -0.43
inactive: [1] 0.028 | silmitasertib 0.02 | [2] -0.07 | entospletinib 0.02

CHAC2 (UniProt Q8WUX2)
inactive: [1] -0.158 | vorinostat 0.066 | silmitasertib -0.02 | [2] -0.012 | entospletinib -0.052

CD63 (UniProt P08962)
inactive: [1] -0.1 | vorinostat 0.123 | silmitasertib -0.039 | [2] -0.173 | entospletinib 0.077

BUD23 isoform 3 (UniProt O43709)
Sequence of UniProt O43709 (O43709 whole entry, looked up): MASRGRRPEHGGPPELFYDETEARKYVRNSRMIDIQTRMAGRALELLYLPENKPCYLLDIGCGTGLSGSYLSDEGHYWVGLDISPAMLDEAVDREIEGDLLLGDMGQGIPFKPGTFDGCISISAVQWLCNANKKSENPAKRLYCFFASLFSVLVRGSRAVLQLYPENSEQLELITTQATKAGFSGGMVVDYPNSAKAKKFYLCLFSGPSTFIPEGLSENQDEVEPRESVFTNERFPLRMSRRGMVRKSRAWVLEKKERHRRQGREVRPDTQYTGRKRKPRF
inactive: [1] 0.007 | vorinostat 0.014 | silmitasertib -0.07 | [2] -0.021 | entospletinib 0.055

BLOC1S6 (UniProt Q9UL45)
inactive: [1] -0.022 | silmitasertib 0.004 | [2] 0.011 | entospletinib 0.046
active: vorinostat -0.386

C1orf131 isoform 5 (UniProt Q8NDD1)
Sequence of UniProt Q8NDD1 (Q8NDD1 whole entry, looked up): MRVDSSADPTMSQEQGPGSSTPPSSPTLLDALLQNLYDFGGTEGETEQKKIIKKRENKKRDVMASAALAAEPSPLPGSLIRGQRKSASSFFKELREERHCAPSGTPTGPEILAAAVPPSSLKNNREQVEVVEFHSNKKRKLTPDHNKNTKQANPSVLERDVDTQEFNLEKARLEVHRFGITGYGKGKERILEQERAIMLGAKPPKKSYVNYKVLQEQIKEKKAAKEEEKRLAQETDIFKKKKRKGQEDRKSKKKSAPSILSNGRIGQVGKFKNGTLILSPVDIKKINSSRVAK
active: vorinostat -0.445
inactive: [1] 0.059 | silmitasertib -0.025 | [2] 0.039 | entospletinib -0.013

BOLA2 (UniProt Q9H3K6)
inactive: [1] -0.085 | vorinostat 0.1 | silmitasertib 0.039 | [2] -0.039 | entospletinib -0.015

CCAR2 (UniProt Q8N163)
Sequence of UniProt Q8N163 (Q8N163 whole entry, looked up): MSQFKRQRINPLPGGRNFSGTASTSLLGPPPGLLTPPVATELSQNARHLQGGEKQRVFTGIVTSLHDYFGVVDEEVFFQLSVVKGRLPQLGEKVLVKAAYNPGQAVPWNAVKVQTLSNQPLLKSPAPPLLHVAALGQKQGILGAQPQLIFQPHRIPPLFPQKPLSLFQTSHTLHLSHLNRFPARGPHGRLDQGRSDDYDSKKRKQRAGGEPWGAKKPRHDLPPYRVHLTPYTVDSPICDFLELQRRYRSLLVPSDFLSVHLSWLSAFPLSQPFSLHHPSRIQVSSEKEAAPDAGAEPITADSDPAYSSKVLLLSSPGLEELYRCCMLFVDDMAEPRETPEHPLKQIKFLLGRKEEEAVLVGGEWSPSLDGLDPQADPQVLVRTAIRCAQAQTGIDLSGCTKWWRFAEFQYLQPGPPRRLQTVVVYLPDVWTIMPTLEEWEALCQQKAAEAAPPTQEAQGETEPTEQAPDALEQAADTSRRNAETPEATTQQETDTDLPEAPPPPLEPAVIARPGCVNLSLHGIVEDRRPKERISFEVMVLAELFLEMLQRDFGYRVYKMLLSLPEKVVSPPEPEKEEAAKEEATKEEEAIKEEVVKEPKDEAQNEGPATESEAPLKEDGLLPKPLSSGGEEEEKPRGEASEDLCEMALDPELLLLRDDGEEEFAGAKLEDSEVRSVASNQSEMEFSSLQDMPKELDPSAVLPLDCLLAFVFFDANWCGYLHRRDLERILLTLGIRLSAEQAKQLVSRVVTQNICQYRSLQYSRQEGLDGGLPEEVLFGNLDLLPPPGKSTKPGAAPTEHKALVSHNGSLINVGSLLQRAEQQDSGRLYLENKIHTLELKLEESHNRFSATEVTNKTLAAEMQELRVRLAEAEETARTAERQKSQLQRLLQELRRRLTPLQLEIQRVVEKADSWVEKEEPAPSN
active: vorinostat -0.399
inactive: [1] 0.01 | silmitasertib 0.002 | [2] -0.02 | entospletinib 0.02

CAMLG (UniProt P49069)
inactive: [1] -0.009 | vorinostat -0.15 | silmitasertib -0.027 | [2] 0.006 | entospletinib 0.001

BCKDK (UniProt O14874)
active: [2] -0.271
inactive: [1] -0.01 | vorinostat 0.025 | silmitasertib 0.052 | entospletinib -0.053

CDK5RAP1 (UniProt Q96SZ6)
inactive: [1] 0.011 | vorinostat 0.036 | silmitasertib -0.07 | [2] 0.016 | entospletinib 0.029

CARD9 (UniProt Q9H257)
Sequence of UniProt Q9H257 (Q9H257 whole entry, looked up): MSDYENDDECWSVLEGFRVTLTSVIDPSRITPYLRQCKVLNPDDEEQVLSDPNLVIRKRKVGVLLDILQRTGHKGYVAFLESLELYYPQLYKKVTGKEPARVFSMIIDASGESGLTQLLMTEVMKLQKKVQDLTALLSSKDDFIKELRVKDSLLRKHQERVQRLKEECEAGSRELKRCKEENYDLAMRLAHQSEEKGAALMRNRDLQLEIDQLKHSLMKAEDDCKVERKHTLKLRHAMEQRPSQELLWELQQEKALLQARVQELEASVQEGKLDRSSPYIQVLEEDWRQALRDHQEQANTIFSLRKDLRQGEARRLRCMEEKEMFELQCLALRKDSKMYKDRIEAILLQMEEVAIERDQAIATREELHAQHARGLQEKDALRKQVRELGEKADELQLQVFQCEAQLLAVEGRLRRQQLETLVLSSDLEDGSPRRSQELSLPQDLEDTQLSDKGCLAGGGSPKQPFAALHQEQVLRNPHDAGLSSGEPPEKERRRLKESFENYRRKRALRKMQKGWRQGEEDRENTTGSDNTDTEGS
inactive: [1] 0.008 | silmitasertib 0.011 | [2] 0.014 | entospletinib -0.038
active: vorinostat -0.217

CCNC (UniProt P24863)
inactive: [1] 0.159 | vorinostat -0.001 | silmitasertib 0.338 | [2] -0.092 | entospletinib 0.029

AVEN (UniProt Q9NQS1)
Sequence of UniProt Q9NQS1 (Q9NQS1 whole entry, looked up): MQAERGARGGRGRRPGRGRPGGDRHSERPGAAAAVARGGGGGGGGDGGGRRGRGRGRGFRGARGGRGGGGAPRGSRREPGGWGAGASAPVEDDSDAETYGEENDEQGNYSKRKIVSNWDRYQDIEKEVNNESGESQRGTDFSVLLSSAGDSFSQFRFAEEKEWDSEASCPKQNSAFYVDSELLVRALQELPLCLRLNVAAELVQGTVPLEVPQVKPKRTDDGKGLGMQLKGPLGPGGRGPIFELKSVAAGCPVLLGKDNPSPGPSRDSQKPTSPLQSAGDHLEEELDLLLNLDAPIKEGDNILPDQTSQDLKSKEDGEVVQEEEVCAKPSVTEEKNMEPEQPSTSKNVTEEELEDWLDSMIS
inactive: [1] -0.146 | silmitasertib -0.009 | [2] 0.092 | entospletinib -0.161
active: vorinostat -0.738

BNIP1 (UniProt Q12981)
inactive: [1] -0.013 | vorinostat -0.049 | silmitasertib 0.066 | [2] -0.026 | entospletinib -0.051

AURKA (UniProt O14965)
inactive: [1] -0.008 | vorinostat -0.236 | silmitasertib 0.135 | [2] 0.1 | entospletinib 0.167

BPHL (UniProt Q86WA6)
inactive: [1] -0.093 | vorinostat 0.143 | silmitasertib 0.049 | [2] -0.006 | entospletinib 0.028

CEP152 (UniProt O94986)
inactive: [1] 0.025 | vorinostat -0.167 | silmitasertib 0.039 | [2] 0.089 | entospletinib -0.04

CDK16 isoform 2 (UniProt Q00536)
Sequence of UniProt Q00536 (Q00536 whole entry, looked up): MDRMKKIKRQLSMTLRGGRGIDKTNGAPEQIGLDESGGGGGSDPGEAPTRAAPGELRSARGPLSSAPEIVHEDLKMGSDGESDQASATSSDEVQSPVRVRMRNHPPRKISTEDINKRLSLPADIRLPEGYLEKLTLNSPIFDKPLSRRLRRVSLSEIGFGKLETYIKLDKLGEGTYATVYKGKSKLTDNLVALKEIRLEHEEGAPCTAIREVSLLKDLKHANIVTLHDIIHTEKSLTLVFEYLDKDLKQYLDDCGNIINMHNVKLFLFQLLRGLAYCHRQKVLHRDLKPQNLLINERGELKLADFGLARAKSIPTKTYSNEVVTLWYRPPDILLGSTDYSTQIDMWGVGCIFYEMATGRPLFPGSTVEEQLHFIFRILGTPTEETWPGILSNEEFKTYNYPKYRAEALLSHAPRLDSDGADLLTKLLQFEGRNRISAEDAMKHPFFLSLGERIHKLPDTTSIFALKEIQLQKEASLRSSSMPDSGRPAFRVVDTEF
inactive: [1] 0.006 | vorinostat 0.055 | entospletinib -0.05
active: silmitasertib 0.446 | [2] 0.603
